Measured values published in PubChem BioAssay (EPA / NIEHS).
Records with an inconclusive call do not appear. Activity calls are given as the source filed them. Rule for the calls: active = hit-call score of the fitted dose curve at least 0.9, where 1 is the maximum; inconclusive = response in the unintended direction; inactive = score below 0.9.

Test: Tanguay_ZF_120hpf_SNOU_legacy: (Legacy) Oregon State University Tanguay Lab 120 Hour Post-fertilization zebrafish Assay for Snout Malformation (AID 2283637)
Protocol: Tanguay_ZF_120hpf_legacy is a whole embryo, multiplexed endpoint assay using zebrafish larvae exposed for 120 hours post fertilization on a 96-well plate.Tanguay_ZF_120hpf_SNOU_legacy is one of one assay component(s) measured or calculated from the Tanguay_ZF_120hpf_legacy assay. It is designed to make measurements of zebrafish development as detected with brightfield microscopy of developing zebrafish embryos.Data from the assay component Tanguay_ZF_120hpf_SNOU_legacy was analyzed into 1 assay endpoints. This assay endpoint, Tanguay_ZF_120hpf_SNOU_legacy, was analyzed in the positive analysis fitting direction relative to DMSO as the negative control and baseline of activity. Using a type of morphology reporter, gain-of-signal activity can be used to understand changes in developmentals as they relate to the whole embryo. To generalize the intended target to other relatable targets, this assay endpoint is annotated to the zebrafish development intended target family, where the subfamily is embryonic snout morphogenesis.
Zebrafish husbandry: Tropical 5D wild-type adult zebrafish were housed in at an approximate density of 1000 per 100 gallon tank at the Sinnhuber Aquatic Research Laboratory, Oregon State University, Corvallis, OR. Each tank was kept at standard laboratory conditions of 28C on a 14-h light/10-h dark photoperiod in fish water consisting of reverse osmosis water supplemented with a commercially available salt (Instant Ocean). Spawning funnels were placed into the tanks the night prior, and embryos were collected and staged. To increase bioavailability, the chorion was enzymatically removed using pronase (63.6mg/ml, >/= 3.5U/mg, Sigma-Aldrich: P5147) at 4 hours post fertilization (hpf) using a custom automated dechorionator.Chemical exposures: Six hpf dechorionated embryos were placed 1 embryo per well in a 96-well plate prefilled with 90 ul of EM using automated embryo placement systems (AEPS). Ten microliters of each row of dilution plate 2 was added to 2 exposure plates. The final DMSO concentration used was 0.64% (vol/vol). Thirty-two embryos were also exposed to 5uM trimethyltin chloride (positive control). Plates were sealed to prevent evaporation and foil covered to reduce light exposure and kept in a 28C incubator. Embryos were statically exposed until 120 hpf. At 24 hpf, embryos were assessed for photomotor response using a custom photomotor response analysis tool (PRAT) and for developmental toxicity endpoints (MO24: mortality at 24 hpf, DP: developmental progression, SM: spontaneous movement, and NC: notochord distortion). At 120 hpf, locomotor activity was measured using Viewpoint Zebralab and assessed for 18 endpoints. Zebrafish acquisition and analysis program (ZAAP), a custom program designed to inventory, acquire, and manage zebrafish data, was used to collect developmental endpoints as either present or absent (i.e., binary responses were recorded). If mortality occurred for an embryo (at either 24 or 120 hpf), the non-mortality endpoints were not measured.

| Compound | outcome | AC50 |
| --- | --- | --- |
| O=C1CCC(N2C(=O)c3ccccc3C2=O)C(=O)N1 (stereo not given) | inactive | – |
| CC(C)=CCCC(C)=CC=O | inactive | – |
| CC(=O)OCCC(C)C | inactive | – |
| CC[C@H]1CC[C@H](NCc2cc3c(cc2OC)[C@H]2C[C@H]2C(=O)N3C)[C@H](c2ccccc2)N1 | inactive | – |
| CC(C)CCCCCCCOC(=O)CCCCC(=O)OCCCCCCCC(C)C | inactive | – |
| COC(=O)c1ccccc1O | inactive | – |
| O=C(O)c1cccc(N(Cc2cccnc2)c2ccc(OC(F)F)c(OC(F)F)c2)c1 | inactive | – |
| CC(C)CCCCCCOC(=O)c1ccc(C(=O)OCCCCCCC(C)C)c(C(=O)OCCCCCCC(C)C)c1 | inactive | – |
| Cc1ccc(S(=O)(=O)O)cc1C | inactive | – |
| O=C1OC(=O)C2C3C=CC(C3)C12 (stereo not given) | inactive | – |
| Cc1ccc(N)cc1O | inactive | – |
| CCCCC(CC)COC(=O)CCCCCCCCC(=O)OCC(CC)CCCC (stereo not given) | inactive | – |
| Cn1cnc([N+](=O)[O-])c1Sc1ncnc2nc[nH]c12 | inactive | – |
| CC(C)c1cccc(C(C)C)c1N1C(=O)c2ccc(O)cc2C1=O | inactive | – |
| Cn1c(=O)c2c(ncn2C)n(C)c1=O | inactive | – |
| NC(=O)NO | inactive | – |
| Clc1nc(Cl)c(Cl)c(Cl)c1Cl | inactive | – |
| Oc1ccc2c(c1)-c1ccccc1C2 | – | 39.3 µM (active) |
| COc1cccc(-c2ccc(/C=C\CN3CCCCCC3)cc2Cl)c1 | inactive | – |
| CC(C)(O)c1coc(S(=O)(=O)NC(=O)Nc2c3c(cc4c2CCC4)CCC3)c1 | inactive | – |

| Compound | outcome | AC50 |
| --- | --- | --- |
| COc1ccc(/C=C/S(=O)(=O)NC(=O)c2ccc(C)cc2Cl)cc1 | inactive | – |
| CCCCCCCCO | inactive | – |
| CCCCCCCCCCCCc1ccccc1 | inactive | – |
| CCN(C(=O)c1cc(C)cc(OC[C@H](C)Nc2ccncc2)c1)C(C)C | inactive | – |
| CC(C)CCO | inactive | – |
| CCn1nc(Cc2ccccc2)cc1C1CCN(C[C@H]2C[C@H](N(C)[C@@H](C(=O)O)C(C)C)C[C@@H]2c2cccc(F)c2)CC1 | inactive | – |
| O=C1CCCCCN1 | inactive | – |
| Cc1ccc(C)c(O)c1 | inactive | – |
| O=C(O)c1cccc(Oc2ccccc2)c1 | inactive | – |
| Fc1ccccc1[C@@H](F)COC1CCC(Nc2ncnc3[nH]ncc23)CC1 (stereo not given in full) | inactive | – |
| CCCN(C1CCN(C(=O)C2CCNCC2)CC1)[C@@H]1CCc2ccc(OC)cc2C1 | inactive | – |
| O=C(O)c1cc(N=Nc2ccc(S(=O)(=O)Nc3ccccn3)cc2)ccc1O | inactive | – |
| Nc1cccc(N)c1 | inactive | – |
| CCCC(=O)OCC | inactive | – |
| COC(=O)CC(=O)OC | inactive | – |
| Nc1ccc(Nc2ccccc2)cc1 | – | 34.9 µM (active) |
| CC[C@H]1OC(=O)[C@H](C)[C@@H](O[C@H]2C[C@@](C)(OC)[C@@H](O)[C@H](C)O2)[C@H](C)[C@@H](O[C@@H]2O[C@H](C)C[C@H](N(C)C)[C@H]2O)[C@](C)(O)C[C@@H](C)C(=O)[C@H](C)[C@@H](O)[C@]1(C)O | inactive | – |
| CNS(=O)(=O)c1cc(C(=O)N2CCC(CCN3C4CCC3CC(n3c(C)nc5ccccc53)C4)(c3cccc(F)c3)CC2)c(Cl)cc1F (stereo not given) | inactive | – |
| CC(=O)OC[C@H]1O[C@@](COC(C)=O)(O[C@H]2O[C@H](COC(C)=O)[C@@H](OC(C)=O)[C@H](OC(C)=O)[C@H]2OC(C)=O)[C@@H](OC(C)=O)[C@@H]1OC(C)=O | inactive | – |
| CCC(C)(C)C(=O)O[C@H]1C[C@@H](C)C=C2C=C[C@H](C)[C@H](CC[C@@H]3C[C@@H](O)CC(=O)O3)[C@H]21 | – | 0.796 µM (active) |
